Source: PubChem BioAssay
In the library only some 12% were active in any assay of this set; here they are far more common.
SARS PLP yeast = qHTS of Yeast-based Assay for SARS-CoV PLP | Potency, µM (highest dose often 32.9 µM), most hits filed as activators | hit rate 0.19% among 330,000 | S. cerevisiae expressing SARS-CoV PLpro, growth rescue | AID 485353, 2010; calls by dose curve; note: nearly all actives have a fitted effect of over 55% in size
AMA1 RON2 block = qHTS for Inhibitors of AMA1-RON; Towards Development of Antimalarial Drug Lead: Primary Screen; Plasmodium falciparum AMA1 (3D7) - RON2 peptide interaction; AlphaScreen AMA1-biotinylated RON2 peptide binding; Potency, µM (series often up to 58.2 µM), most hits filed as inhibitors; hit rate 0.2% among 360,000; AID 720542, 2013; note: nearly all actives have a fitted effect of over 45% in size
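AMA1 (3D7) with his tag at 25 nM final met compounds first, then biotinylated RON2 peptide at 25 nM; detection used donor plus acceptor beads, 10 µg/mL apiece, read by AlphaScreen after 30 min at room temperature.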
Pf growth 48h = Primary qHTS for delayed death inhibitors of the malarial parasite plastid, 48 hour incubation; P. falciparum luciferase growth in erythrocytes, 48 h; Potency, µM (doses to about 28.7 µM), usual class: inhibitors; hit rate 5.9% among 310,000; AID 504832, 2011
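Luciferase-expressing P. falciparum in infected erythrocytes (2% hematocrit, 0.1% parasitemia final) in RPMI 1640/0.5% Albumax were exposed to compound for 48 hours at 37 C, 5% CO2; growth read as luminescence.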
NS1 function inh = qHTS Assay for Inhibitors of Influenza NS1 Protein Function; AID 2326, 2010; Potency, µM (highest dose often 46.1 µM); hit rate 0.4% among 270,000; calls by dose curve; note: actives are rising curves; nearly all actives have a fitted effect of over 50% in size
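Recovery from NS1-induced slow growth read by OD600 in budding yeast switched to galactose assay medium (pH 6.0, -URA) at 1:100 dilution. Compound 23 nl per well; the matching strain lacking NS1 serves as control.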
Pf growth 96h = Primary qHTS for delayed death inhibitors of the malarial parasite plastid, 96 hour incubation; hit rate 6.9% among 320,000; Potency, µM (titrated, usually from 28.7 µM), most hits filed as inhibitors; P. falciparum luciferase reporter growth, 96 h
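P. falciparum expressing integrated firefly luciferase, in erythrocytes at 2% hematocrit, 0.05% parasitemia, incubated with compounds 96 h at 37 C, 5% CO2. Growth inhibition read as loss of luminescence; two-generation exposure targets delayed-death apicoplast inhibitors.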
HCV inh = qHTS Assay for Inhibitors of Hepatitis C Virus (HCV) | hit rate 3.4% among 340,000 | Huh7.5.1 HCVcc-Cre infection, luciferase reporter, 44 h | AID 651820, 2012 | Potency, µM (highest dose often 41.8 µM), usual class: inhibitors
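Compounds are dispensed onto cells plated 4 h earlier at 1,000 per well, with HCVcc-Cre virus (about 0.5 moi) added next. Following 44 h of culture, luminescent signal is measured for 15 sec after 15 min with substrate at room temperature.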
Hits are given with their value; n = inactive; u = inconclusive; x = no result given; [ ] = dose if it differs, or a comment. Unless noted, calls come from the whole dose curve; as a rule, active = well fitted curve in the direction sought with a large enough effect; inconclusive = small, poorly fitted or top-dose-only effect, or another doubt; inactive = no such curve, though single readings can be large; an effect the other way counts as inactive or inconclusive.

SMILES | SARS PLP yeast | AMA1 RON2 block | Pf growth 48h | NS1 function inh | Pf growth 96h | HCV inh
COc1ccc(C2=CC(=O)CCC2)cc1 | x | n | x | x | x | n
CC1Cc2ccccc2N1S(=O)(=O)c1cccc(C(=O)NCCCn2ccnc2)c1 (centres undefined) | n | n | u | x | u | n
O=C(Nc1ccc(F)cc1)c1nc(S(=O)(=O)Cc2ccccc2)ncc1Cl | n | n | n | n | n | 8.91µM
COc1cc(-c2nc3cnccn3c2Nc2ccc(C)cc2)ccc1O | n | n | u | n | x | u
CN1CCN(C(=O)c2cc3cc(Cl)ccc3[nH]2)CC1 | n | n | n | n | 10µM | n
Clc1ccc(OCc2nc(-c3ccncc3)no2)cc1 | n | n | x | n | 10.4µM | u
Cc1noc(C)c1S(=O)(=O)N1CCC(C(=O)N2CCN(Cc3ccc4c(c3)OCO4)CC2)CC1 | n | n | u | n | 5.9µM | u
CCC(C(=O)C(C)C(O)C(C)CCc1ccc(C)c(O)c1C(=O)O)C1OC(CC)(C2CC[C@@](O)(CC)C(C)O2)CC1C (some centres undefined) | x | x | 0.38µM | x | 0.38µM | x
C/C(=N\OCC(=O)OC(C)C(=O)Nc1ccc(C)c(S(=O)(=O)N2CCOCC2)c1)c1ccc2c(c1)OCO2 (centres undefined) | x | n | x | x | x | n
CN1CCN(C(=O)c2ccc(-c3cnc4cccnn34)cc2)CC1 | x | n | x | x | x | x
C=C(C(=O)c1ccccc1)C(CC(=O)c1ccccc1)c1ccccc1 (centres undefined) | n | n | u | n | n | 13µM
Cc1ccnc(NC(=O)Nc2cccc(F)c2)c1 | n | n | n | n | 7.4µM | n
CC(C)C[C@H](NC(=O)c1nc[nH]c1C(=O)N[C@@H](CC(C)C)C(=O)OCc1ccccc1)C(=O)OCc1ccccc1 | n | n | u | n | 11.7µM | u
CC1(C)Oc2ccc3ccc(=O)oc3c2/C(=C/NC2CCCCC2)C1=O | n | n | u | n | u | 10µM
COc1c(N2CCN(C(=S)NC3CC4CCC3C4)C(C)C2)c(F)cc2c(=O)c(C(=O)O)cn(C3CC3)c12 (centres undefined) | n | n | u | n | u | u
CSc1nc(N(C)NC(=O)c2ccc(Cl)cc2)c2ccccc2n1 | n | n | 3.3µM | n | 3.7µM | u
CCCCCC(=O)N1CCN(c2ccc(C(C)=O)cc2F)CC1 | n | n | n | n | 7.4µM | n
O=C(O)Cn1c2ccccc2c2n[nH]c(=S)nc21 | n | n | n | n | 3.7µM | n
Cc1ccc(NC(=O)COc2ccc(Cl)cc2Cl)cc1S(=O)(=O)N1CCOCC1 | n | n | u | x | u | u
CN1CCc2c(sc3nc(NN)n(-c4ccc(Cl)cc4)c(=O)c23)C1 | n | n | x | n | u | u
O=C(Nc1ccc2c(c1)OCO2)c1ccc(Cl)cc1Cl | n | n | u | n | u | n
CCS(=O)(=O)Nc1cccc(C(=O)O)c1 | n | n | n | n | n | n
COc1ccc(C2CC(=O)Oc3cc(OC)ccc32)cc1 (centres undefined) | n | n | x | x | x | u
c1cncc(Nc2c3ccccc3nc3ccccc23)c1 | n | n | u | n | n | u
CCNC(=O)CC1SC(=Nc2ccc(C)c([N+](=O)[O-])c2)N(C)C1=O (centres undefined) | x | n | x | x | x | n
SMILES | SARS PLP yeast | AMA1 RON2 block | Pf growth 48h | NS1 function inh | Pf growth 96h | HCV inh
C#CCOCCOCCOCCNc1nc(N2CCN(C(=O)CCCCCCCCCCNC(=O)[C@H](CO)n3cc(CCCSC)nn3)CC2)nc(N2CCN(C(=O)CCCCCCCCCCNC(=O)[C@H](CO)n3cc(CCCSC)nn3)CC2)n1 | n | n | 0.29µM | x | 0.1µM | n
COCCCNC(=O)c1ccc2c(=O)n(Cc3ccccc3OC)c(=S)[nH]c2c1 | n | n | u | n | n | u
CN1CCc2nc(NC(=O)c3cccc(S(=O)(=O)N4CCc5ccccc54)c3)sc2C1 | n | n | 5.86µM | u | n | u
CCN(CC1CCCO1)C(=O)c1cc(COc2ccc(OC)cc2Cl)on1 (centres undefined) | n | n | n | n | u | n
c1ccc(-c2nc3ccccc3[nH]2)cc1 | n | n | n | n | n | n
Cc1ccc(/C=C/C(=O)O)cc1S(=O)(=O)Nc1ccccc1C(=O)O | n | n | n | n | 10.4µM | n
Fc1ccc(COc2ccccc2-c2ccnc3ncnn23)cc1 | n | n | n | n | n | n
CCOCCCN1CN(Cc2ccccc2)CNC1=S | n | n | n | n | u | n
